Screening data deposited in PubChem by National Center for Advancing Translational Sciences (NCATS).
Only a selection was taken, and hits are over-represented in it overall.
CHX counter – affects cycloheximide protein synthesis inhibition readout, counter-screen; cell reporter, cycloheximide protein synthesis inhibition counterscreen; max response, %; AID 2314; actives 12% (n = 300,000); in the data active = max response mostly above about 13%, no sharp cut-off; inactive = mostly below about 14%; note: read at 38.3 µM for the half of the compounds with a filed dose
LASV entry inh – Lassa virus entry inhibition. Lassa virus pseudotype entry inhibition, cell reporter. Potency, µM (doses to about 37.9 µM), hits mostly inhibitors. actives 1.2% (n = 300,000); calls by dose curve; tested in HEK293 cells; note: nearly all actives have a fitted effect of over 50% in size
Shiga toxin inh – inhibitors of Shiga toxin in Vero cells | Vero cells, Shiga toxin protein synthesis inhibition reporter | inhibition, % at 38.7 µM | actives 9.2% (n = 290,000); in the data active = inhibition mostly above about 28%, no sharp cut-off; inactive = mostly below about 43%
MARV entry inh – inhibitors of Marburg virus binding or cell entry; Marburg virus pseudotyped entry inhibition, cell reporter; Potency, µM (doses to about 37.8 µM), actives largely listed as inhibitors; actives 1.8% (n = 300,000); calls by dose curve; tested in HEK293 cells
VACV Venus inh – vaccinia inhibition (Venus reporter); Vaccinia virus Venus reporter expression, fluorescence; Potency, µM (titrated, usually from 36.5 µM), most hits filed as inhibitors; actives 0.46% (n = 330,000); AID 720580; calls by dose curve; tested in A549 cells; note: nearly all actives have a fitted effect of over 30% in size
VACV mCherry inh – vaccinia inhibition (mCherry reporter); AID 720579; actives 0.63% (n = 310,000); Potency, µM (series often up to 36.5 µM), most hits filed as inhibitors; Vaccinia virus mCherry reporter infection, fluorescence; calls by dose curve; tested in A549 cells; note: nearly all actives have a fitted effect of over 35% in size
Large screens that a line does not name were inactive.

COc1cc(CN(C)c2ncnc3sccc23)ccc1OC(F)F	MARV entry inh 2.8µM
CCn1c(-c2ccccc2F)nc2cc(C(=O)NCc3ccc(C)o3)cc(NC(C)=O)c21	none (no result: CHX counter, LASV entry inh, Shiga toxin inh, MARV entry inh)
CN1/C(=C\C(=O)c2cccs2)C(C)(C)c2ccccc21	CHX counter 24.6
CC(CN1CCN(C)CC1)OC(=O)c1cccc(Cl)c1 (stereo not drawn)	CHX counter 17, Shiga toxin inh 52
CCN(CCCNC(=O)c1cc2cc3ccc(OC)cc3nc2s1)c1ccccc1	LASV entry inh inconclusive, MARV entry inh inconclusive, VACV Venus inh inconclusive (no result: CHX counter, Shiga toxin inh)
COc1cc2c(c(OC)c1OC)-c1ccc(OC)c(=O)cc1[C@@H](N(C)CC#CCO)CC2	LASV entry inh inconclusive, MARV entry inh inconclusive, VACV Venus inh inconclusive
C/C(=N\Nc1nncc2ccccc12)c1ccc(OCC(=O)N(C)C)cc1	CHX counter 44, Shiga toxin inh 138, VACV mCherry inh inconclusive
CSc1nc(C(C)C)ccc1CNC(=O)CC(C)c1ccccc1 (stereo not drawn)	MARV entry inh inconclusive
COCCNC(=O)CN1C(=O)c2cccnc2Sc2ccccc21	none (no result: CHX counter, Shiga toxin inh, MARV entry inh)
Cn1nnc(NC(=S)NC(=O)c2cccs2)n1	MARV entry inh inconclusive
Cc1ccc(-c2c(C)cc3oc(=O)cc(-c4ccccc4)c3c2C)cc1	none (no result: LASV entry inh, MARV entry inh)
Cc1ccc(C)c(Cn2c(SCC(=O)N(C)Cc3ccccc3)nc3ccccc32)c1	LASV entry inh inconclusive (no result: CHX counter, Shiga toxin inh, MARV entry inh)
O=C(Cc1ccc(Oc2ccccc2)cc1)NO	none (no result: CHX counter, LASV entry inh, Shiga toxin inh, MARV entry inh)
Cc1cc2c(n1-c1ccc(C(=O)NCC(C)c3ccccc3)cc1)CCCC2 (stereo not drawn)	none (no result: CHX counter, Shiga toxin inh, MARV entry inh)
COc1cccc(CNC(=O)Cn2nc(C)n3c(cc4cc(C)ccc43)c2=O)c1OC	none (no result: CHX counter, LASV entry inh, Shiga toxin inh)
OC1CCC(Br)CC1C1NC2=C(CCCC2)S1 (stereo not drawn)	none (no result: CHX counter, LASV entry inh, Shiga toxin inh, VACV Venus inh, VACV mCherry inh)
Cc1ccc(C(C(=O)NCc2ccccc2)N(Cc2cccs2)C(=O)c2ccc3c(c2)OCCO3)cc1 (stereo not drawn)	LASV entry inh 6.5µM, MARV entry inh 6.5µM (no result: VACV Venus inh, VACV mCherry inh)
COc1cccc(/C=N/NC(=O)CCCC(=O)Nc2ccc(Br)cc2)c1	VACV Venus inh inconclusive, VACV mCherry inh inconclusive
CCN1CCN(Cc2ccc(OCc3ccccc3)c(OC)c2)CC1	CHX counter 49, Shiga toxin inh 105
COc1ccc(NC(=O)CN2CCCCC2)cc1	CHX counter 34.4, LASV entry inh inconclusive
CCc1ccccc1NC(=S)N(CCCN1CCOCC1)Cc1ccccn1	none
CCCn1nc(C(=O)OCC(=O)c2c(N)n(C)c(=O)n(C)c2=O)c2ccccc2c1=O	none
C/C(CCc1ccccc1)=N\NC(=S)NCCc1ccccc1	LASV entry inh inconclusive, MARV entry inh inconclusive, VACV mCherry inh inconclusive
O=C(COC(=O)CC1CCCC1)Nc1cc2c(cc1Cl)C(=O)c1ccccc1C2=O	CHX counter 32, MARV entry inh inconclusive
Fc1ccc(CCNC(=S)Nc2ccc(F)cc2)cc1	CHX counter 36.0, Shiga toxin inh 47.0
O=C(NCCNC(=O)c1cc(OCC(F)(F)F)ccc1OCC(F)(F)F)Nc1ccc(Cl)cc1	CHX counter 28, LASV entry inh inconclusive (no result: VACV Venus inh, VACV mCherry inh)
Nc1ccc2oc(-c3cccc(Br)c3)nc2c1	CHX counter 43, LASV entry inh inconclusive
O=C(CSc1nc2ccsc2c(=O)n1NC(=O)c1ccccc1)Nc1nccs1	CHX counter 41, Shiga toxin inh 36
CCOC(=O)C1CCCN(Cc2ccc(OCc3ccccc3)c(OC)c2)C1 (stereo not drawn)	CHX counter 18 (no result: LASV entry inh, Shiga toxin inh, MARV entry inh, VACV Venus inh, VACV mCherry inh)
Cc1cccc(C(=O)N[C@H](C(=O)Nc2nc3ccccc3[nH]2)C(C)C)c1	none (no result: LASV entry inh, MARV entry inh, VACV Venus inh, VACV mCherry inh)
O=C(/C=C/c1ccc[nH]1)c1ccc(F)cc1	CHX counter 31.9, Shiga toxin inh 72.1 (no result: LASV entry inh, MARV entry inh, VACV Venus inh, VACV mCherry inh)
COc1ccc(OC)c(N(C(=O)c2ccco2)C(C(=O)NC2CCCC2)c2cc(OC)c(OC)c(OC)c2)c1 (stereo not drawn)	LASV entry inh inconclusive
Oc1cnn(-c2ccccc2)c1	CHX counter 16, MARV entry inh inconclusive (no result: VACV mCherry inh)
S=C(NCCc1ccccc1)Nc1ccc(Cl)cc1	CHX counter 52.7
O=C(C=C1SCCS1)/C=C/c1ccco1	CHX counter 37, LASV entry inh 11µM, Shiga toxin inh 71, MARV entry inh inconclusive
Cn1c(-c2ccc(CN3CCCCC3)o2)nc2ccccc21	CHX counter 26, LASV entry inh inconclusive, Shiga toxin inh 84 (no result: VACV mCherry inh)
O=C(Nc1ccc(NC(=O)c2ccccc2Cl)cc1)c1cccnc1	MARV entry inh inconclusive
COCCS(=O)(=O)N(Cc1ccccc1)[C@H](C(=O)OC)C(C)C	none (no result: CHX counter, LASV entry inh, Shiga toxin inh, MARV entry inh)
